Measured values reported in publication PMC4336329 (PLoS ONE, 2015).
Hit rate of the full screen: of about 310,000 compounds, about 14,000 (4.5%) showed an effect of 50% or more. The effect is printed as a negative number. Shown is part of a subset that was picked to be rich in strong results.

These compounds were tested against human ether-à-go-go-related gene (hERG) potassium channel (human, UniProt Q12809) (assay: primary screen, population patch clamp on CHO cells stably expressing hERG; higher = less effect of the substance).
Chain of human ether-à-go-go-related gene (hERG) potassium channel (Q12809 whole entry, looked up): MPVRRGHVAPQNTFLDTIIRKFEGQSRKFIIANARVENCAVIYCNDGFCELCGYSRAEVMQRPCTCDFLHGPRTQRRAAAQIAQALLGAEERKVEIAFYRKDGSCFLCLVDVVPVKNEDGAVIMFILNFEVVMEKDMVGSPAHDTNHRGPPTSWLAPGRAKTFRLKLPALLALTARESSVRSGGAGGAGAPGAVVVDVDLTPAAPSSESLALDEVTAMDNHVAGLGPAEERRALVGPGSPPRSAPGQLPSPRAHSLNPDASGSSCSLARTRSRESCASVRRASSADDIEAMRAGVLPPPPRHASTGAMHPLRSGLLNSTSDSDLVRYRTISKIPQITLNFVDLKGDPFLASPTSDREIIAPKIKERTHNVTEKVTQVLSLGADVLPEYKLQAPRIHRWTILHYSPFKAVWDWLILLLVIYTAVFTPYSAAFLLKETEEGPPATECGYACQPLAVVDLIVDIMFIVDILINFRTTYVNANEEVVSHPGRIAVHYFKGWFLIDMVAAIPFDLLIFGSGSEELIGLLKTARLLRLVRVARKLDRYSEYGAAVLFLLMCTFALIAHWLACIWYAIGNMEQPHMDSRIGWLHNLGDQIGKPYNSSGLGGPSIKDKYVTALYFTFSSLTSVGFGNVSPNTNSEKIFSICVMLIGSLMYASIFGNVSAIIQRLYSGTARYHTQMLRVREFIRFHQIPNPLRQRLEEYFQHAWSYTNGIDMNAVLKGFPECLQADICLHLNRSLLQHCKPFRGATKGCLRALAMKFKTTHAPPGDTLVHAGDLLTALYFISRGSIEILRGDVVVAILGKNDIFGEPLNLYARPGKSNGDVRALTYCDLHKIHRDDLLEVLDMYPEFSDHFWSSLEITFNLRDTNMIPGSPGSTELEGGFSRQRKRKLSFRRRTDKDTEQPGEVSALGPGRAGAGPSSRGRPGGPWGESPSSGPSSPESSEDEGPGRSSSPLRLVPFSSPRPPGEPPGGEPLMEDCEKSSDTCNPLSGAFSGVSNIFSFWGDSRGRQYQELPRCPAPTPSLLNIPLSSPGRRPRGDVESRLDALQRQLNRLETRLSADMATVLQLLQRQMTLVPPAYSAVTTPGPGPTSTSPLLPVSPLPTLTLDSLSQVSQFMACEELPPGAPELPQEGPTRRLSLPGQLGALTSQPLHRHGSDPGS
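Note: peak tail current of the secondary pulse compared with the same well before compound.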

Row | SMILES | hERG current change (%, negative = inhibition) at 10uM [%]
1 | Cc1ccc(NC(=O)c2cccs2)cc1NC(=O)c1cccc(F)c1 | 5.36
2 | Cl.N=c1n(Cc2ccccc2Cl)c2ccccc2n1CC(O)c1ccco1 (stereo not shown) | -56.7
3 | COc1ccc(C(OCC(O)CN2CCC(O)CC2)c2ccc(OC)cc2)cc1 (stereo not shown) | -48
4 | Cn1c(=O)c2ccccc2n(CC(=O)NC2CCCC2)c1=O | 9.82
5 | O=C(CNC(=O)C(c1ccccc1)c1ccccc1)N/N=C/c1ccc(O)cc1O | -4.68
6 | O=C1CCC([N+](=O)[O-])C(c2ccc(Br)cc2)N1 (stereo not shown) | 7.57
7 | Cc1ccc(-c2nc(N)sc2C)cc1 | -16.9
8 | Cc1ccc(-c2noc(C3CCCN(C(=O)c4cccc(Cl)c4)C3)n2)o1 (stereo not shown) | -43.4
9 | Cc1cc(C)n(-c2nc(Nc3ccccc3)nc(-n3nc(C)cc3C)n2)n1 | 15.6
10 | Cl.Clc1ccccc1CNC1CN2CCC1CC2 (stereo not shown) | -3.27
11 | CC(C)N1CCC(N2CCN(C/C=C/c3ccc(F)cc3)CC2CCO)CC1 (stereo not shown) | -6.87
12 | CCOC(=O)N1CCC(NC(=O)c2cc(COc3ccc(F)cc3Cl)on2)CC1 | -0.672
13 | O=C(Cc1coc2cc3c(cc12)CCC3)NCC1(N2CCCCC2)CCCCC1 | -76.9
14 | O=C(O)c1cc(S(=O)(=O)NC2CCCc3ccccc32)ccc1O (stereo not shown) | 13.5
15 | CN1CCN(C2Cc3ccc(F)cc3Sc3cc(F)c(Cl)cc32)CC1.CS(=O)(=O)O.O (stereo not shown) | -77.3
16 | CCOC(=O)CC12CN3CN(C1)CC(CC(=O)OCC)(C3)C2=O | 8.62
17 | Cn1c(=O)c2nc(NCc3ccccc3)cnc2n(C)c1=O | -1.44
18 | O=C(NN=C1CCCC1)c1[nH]c2ccc(Cl)cc2c1-c1ccccc1 | 7.13
19 | Cc1csc(Sc2nc3c(c(=O)[nH]c(=O)n3C)n2CCCc2ccccc2)n1 | 12.2
20 | COc1ccc(N/C=C2\CCc3ccccc3C2=O)cc1 | 0.787
21 | CN(Cc1ccc(C(F)(F)F)cc1)C(=O)C1CCC(=O)N(C2CC2)C1 (stereo not shown) | -51.7
22 | CC(C)CN(C(=O)CN(C)C(=O)Cc1ccccc1Cl)c1c(N)n(CC(C)C)c(=O)[nH]c1=O | 20.7
23 | c1ccc(N2CCN(Cc3nc4ccccc4[nH]3)CC2)nc1 | 9.64
24 | O=c1[nH]c(N/N=C\c2ccc3c(c2)OCO3)nc2ccccc12 | -70.7

Row | SMILES | hERG current change (%, negative = inhibition) at 10uM [%]
25 | CCc1cccc(NC(=S)N(CCN(C)C)C(C)c2ccncc2)c1 (stereo not shown) | -44
26 | O=C(c1ccc(F)cc1F)N1CCN(c2ccccn2)CC1 | 0.804
27 | CC(C)C(=O)Nc1sc2c(c1C#N)CCCCC2 | 9.53
28 | O=C(NCc1ccc(Cl)cc1)c1cccc2c1C(=O)N(CC1CCCO1)C2 (stereo not shown) | -70.8
29 | COc1ccc(S(=O)(=O)NCCSCc2cccc(C)c2)cc1Br | -0.641
30 | C/C(=N\NC(=O)CSc1nc2ccccc2s1)c1ccco1 | 0.0885
31 | O=C(CCCN1C(=O)/C(=C\c2cccs2)SC1=S)Nc1cccc(C(=O)O)c1 | 9.57
32 | O=C(Cn1nc(Cc2cccnc2)c2ccccc2c1=O)NCC1CCCO1 (stereo not shown) | 9.7
33 | Cc1ccccc1Nc1nnc(SCC(=O)Nc2ccccc2[N+](=O)[O-])s1 | 3.5
34 | COc1ccc(OCCOC(=O)c2cc(S(=O)(=O)N3CCOCC3)c(Cl)cc2Cl)cc1 | -17.7
35 | COc1cc(C(=O)Nc2nccs2)cc(OC)c1OC | 3.55
36 | CC1C/C(=C/c2ccncc2)C(=O)/C(=C/c2ccncc2)C1 (stereo not shown) | -41.9
37 | Cc1ccc(C)c(OCCCCN2CCCCC2)c1.O=C(O)C(=O)O | -42.1
38 | O=C(c1ccc(N2CCCCC2)c([N+](=O)[O-])c1)N1CCOCC1 | -22.6
39 | OCCC1CN(Cc2ccc3ncccc3c2)CCN1Cc1ccccc1 (stereo not shown) | -14.8
40 | O=C(CCc1ccccc1)NNC(=O)c1ccc(NC(=O)c2ccccc2)cc1 | 2.53
41 | Cc1csc2nc(COC(=O)c3ccc(Cl)c([N+](=O)[O-])c3)cc(=O)n12 | -63.1
42 | COCCn1c(C)cc(C2=NNC(=Nc3ccc(Cl)cc3Cl)SC2)c1C | 7.57
43 | O=C(O)/C=C/c1cccc(NC(=O)c2ccccc2)c1 | 9.14
44 | COc1ccc(OCC(O)CNC2CCCC2)cc1.Cl (stereo not shown) | 12.8
45 | CC(=O)c1ccc(NC(=O)C2=CC(c3cccs3)=NS(=O)(=O)N2C)cc1 | -0.218
46 | O=C1OC(c2ccc(Br)cc2)=N/C1=C\N1CCCCC1 | 22
47 | Cc1cc(C)cc(C(=O)N(CCc2ccccc2)C2=CC3CCC(C2)N3C)c1.Cl (stereo not shown) | -60.7
48 | O=[N+]([O-])c1ccc(Cc2ccccn2)cc1 | -15.7

Row | SMILES | hERG current change (%, negative = inhibition) at 10uM [%]
49 | C[C@@H]1CN(C2CCN(Cc3nc(C(c4ccccc4)c4ccccc4)no3)CC2)C[C@H](C)O1 | -38.6
50 | CC(=O)Nc1nc(NC(=O)/C=C/c2ccccc2)n(-c2ccccc2)n1 | -1.34
51 | COc1ccc(N2CCN(c3nc4ccccc4nc3NS(=O)(=O)c3ccccc3)CC2)cc1 | 1.21
52 | CC(C)C(OC(=O)c1nsc(Cl)c1Cl)C(=O)NC1CCCCC1 (stereo not shown) | -17.7
53 | Cc1onc(-c2ccccc2)c1C(=O)NCC(O)c1ccccc1 (stereo not shown) | 5
54 | O=C(O)c1ccccc1C(=O)N1N=C(c2ccccc2)CC1c1ccccc1O (stereo not shown) | 6.81
55 | N=c1c(S(=O)(=O)c2ccc(Br)cc2)cc2c(=O)n3ccccc3nc2n1C1CCCCC1 | 22.8
56 | O=C1CCCC(O)=C1N=Nc1ccc(S(=O)(=O)N2CCOCC2)cc1 | 2.06
57 | O=C(NCCCN1CCN(Cc2ccccc2)CC1)C1CCN(c2nnc(-n3cccc3)s2)CC1 | -48.5
58 | COc1ccc(NC(=O)CSc2nnc(C3CC3)n2C)cc1S(=O)(=O)N1CCOCC1 | -0.595
59 | COc1ccc(NC(=O)N2CCN(c3cccc(C(F)(F)F)c3)CC2)cc1 | -1.89
60 | NNC(=O)Cn1c(COc2ccc(Cl)cc2)nc2ccccc21 | -9.34
61 | Cc1nc(N2CCCCCC2)c2ccccc2n1.Cl | -51.5
62 | Cc1ccc(N2C(=O)NC(=O)/C(=C\c3cccn3C(C)(C)C)C2=O)cc1 | 24.5
63 | Cn1c(CCc2ccccc2)nnc1SCC(N)=O | 15.3
64 | Cc1ccc(-n2cc3c(=O)n(C)c(=O)n(C)c3c2)cc1C | -6.21
65 | O=C(CN1CCCCC1)Nc1ccc(S(=O)(=O)N2CCCCCC2)cc1 | -35.5
66 | Cc1ccc(Nc2cc(C)nc3ccc(C)cc23)cc1 | -37.9
67 | CN(C)CC(O)COc1ccc(-c2ccc(C#N)cc2)cc1 (stereo not shown) | -57.5
68 | COc1ccccc1N1CCN(C2CC(=O)N(c3ccccc3)C2=O)CC1 (stereo not shown) | 24.1
69 | CC(NC(=O)c1ccccc1C(=O)O)c1ccc(-n2ccnc2)cc1 (stereo not shown) | 16
70 | CC(=O)c1ccc(NC(=O)CN(C)CC(=O)Nc2cccc(F)c2)cc1 | -18.5
71 | COc1ccc(/C(C)=N/NC(=O)CNC(=O)/C=C\c2ccccc2)c(OC)c1 | -9.28
72 | Cc1cc(-c2ccc(C)c(S(=O)(=O)NCc3cccc(Br)c3)c2)on1 | -22.2

Row | SMILES | hERG current change (%, negative = inhibition) at 10uM [%]
73 | CCn1c(SCC(=O)NCc2ccco2)nc2ccccc2c1=O | -34.4
74 | O=C1CC2(CCN(C(=O)c3ccccc3F)CC2)Oc2ccccc21 | -73.2
75 | Cn1c(O)c(C=NC2CCN(Cc3ccccc3)CC2)c(=O)[nH]c1=O | -26.5
76 | O=C(c1cc2ccccc2o1)N1CCC(N2CCC(C(=O)N3CCCC3)CC2)CC1 | -55.7
77 | O=C(Nc1cccc(S(=O)(=O)N2CCOCC2)c1)C1CCCC1 | -4.03
78 | CC(C)C[C@H]1CN=C(Nc2ccccc2)N1CCC1CCCCC1 | -61.5
79 | CCC1Sc2ccc(S(=O)(=O)CCC(=O)NC3CCCCCC3)cc2NC1=O (stereo not shown) | 16.1
80 | Cc1onc(-c2c(F)cccc2Cl)c1C(=O)N1CCCc2ccccc21 | -21.5
81 | Cc1ccc(NC(=S)NCCN(C2CCCCC2)C2CCCC2)cc1 | -72
82 | CCN(CC(=O)Nc1ccccc1C(=O)Nc1ccccc1)Cc1nc2ccccc2c(=O)[nH]1 | -75.6
83 | COc1cc(/C=N\NC(=O)c2ccc(C)nc2)ccc1OC(=O)c1cccc(F)c1 | -8.51
84 | COc1ccc(CCNC(=O)C2CCN(Cc3nc(-c4cccc(Cl)c4)oc3C)CC2)cc1OC | -85.2
85 | COc1ccc(C(CC(=O)O)NC(C)=O)cc1OC (stereo not shown) | 10.4
86 | Cc1cc(C(=O)CSc2nc(N)cc(N)n2)c(C)n1-c1cccc(F)c1 | -14.2
87 | COc1ccc(NS(=O)(=O)c2ccc(C)c(C(=O)NC3CCN(Cc4ccccc4)CC3)c2)cc1 | -51.1
88 | O=C(COC(=O)c1cc(S(=O)(=O)N2CCCC2)ccc1O)Nc1ccc(SC(F)F)cc1 | -57.5
89 | O=C(CCCN1CCC(C(=O)c2ccc(F)cc2)CC1)c1ccc(F)cc1 | -78.5
90 | CC(=O)c1cc(CN2CCC(n3nccc3NC(=O)c3ccccc3Cl)CC2)cs1 | -56.5
91 | CCCCCCc1ccc(N2C[C@H](CCCCC)[C@@H](CC(=O)NCc3ccccc3)C2=O)cc1 | -1.8
92 | CC(C)(C)OC(=O)N1CCCN(C(=O)Nc2cccc(Cl)c2)CC1 | -4.88
93 | CCn1c(SCc2nnc(-c3ccccc3)o2)nnc1-c1ccc(S(=O)(=O)N2CCCC2)cc1 | -34.6
94 | Cc1sc2ncnc(NCC3(N4CCOCC4)CCCCC3)c2c1C | -71.1
